# Laboratory results as given in PubChem BioAssay (EPA / NIEHS).
# Active and inactive are the calls of the source. Rule for the calls: active = hit-call score of the fitted dose curve at least 0.9, where 1 is the maximum; inactive = score below 0.9.
# Assay: CEETOX_H295R_OHPREG: CeeTox H295R High-throughput Steroidogenesis Assay for OH-Pregnenolone (OHPREG) (AID 2283434)
# Settings: actives raise or lower the signal
# Experimental: CEETOX_H295R is a cell-based, multiplexed-readout assay that uses H295R, a human adrenal gland cell line, with measurements taken at 48 hours after chemical dosing in a 96-well plate.CEETOX_H295R_OHPREG is one of 23 assay component(s) measured or calculated from the CEETOX_H295R assay. It is designed to make measurements of hormone induction, a form of inducible reporter, as detected with […] by HPLC-MS-MS technology.Data from the assay component CEETOX_H295R_OHPREG was analyzed into 1 assay endpoint. This assay endpoint, CEETOX_H295R_OHPREG, was analyzed with bidirectional fitting relative to DMSO as the negative control and baseline of activity. Using a type of inducible reporter, gain or loss-of-signal activity using HPLC-MS-MS was used to understand synthesis of 17alpha-hydroxypregnenolone in H295R cell line at 48hr of chemical exposure. To generalize the intended target to other relatable targets, this assay endpoint is annotated to the steroid hormone intended target family, where the subfamily is progestagens.
# Cell culture and media preparation procedures were conducted in accordance with OECD Test No. 456 guidelines, with minor modifications. H295R cells (ATCC CRL-2128) were expanded for 5 passages and frozen in batches in liquid nitrogen. Prior to the steroidogenesis assay, H295R cells were thawed and passed at least 4 times. The maximum passage was 10. Cells were maintained in a 1:1 mixture of DMEM/F12 supplemented with 5ml/L ITS+ Premix (BD Bioscience) and 12.5 ml/L Nu-Serum (BD Bioscience). After seeding cells into 96-well plates at 50-60% confluency, cells were allowed to adhere overnight. Prior to chemical testing, culture medium was replaced with 175 uL medium containing 10 uM forskolin to stimulate steroidogenesis for 48 hours. Following prestimulation, forskolin medium was replaced with medium containing test chemical solubilized in DMSO (ensuring a final concentration of 0.1% DMSO). Test chemicals were incubated for 48 hours, then the medium was removed and split into 2 vials containing approximately 75uL each, and stored at -80 C prior to hormone analysis. For steroid quantification, media samples were shipped to OpAns, LLC (Durham, NC) on dry ice, and samples were thawed to room temperature prior to liquid-liquid extraction. Steroid hormones were extracted from media samples using methyl tertbutyl ether (MTBE). An extra derivatization with dansyl chloride was included for estrogen (estrone and estradiol) detection only. Steroid hormones were separated by HPLC, eluted using a reverse phase C18 gradient with electrospray positive ionization, followed by quantification by tandem mass spectrometry (MS/MS). Data were acquired on a MassHunter Workstation Acquisition version B03.01 (Agilent Technologies, Inc.) and processed using MassHunter Quantitative Analysis for QQQ. Accuracy was determined for each hormone analyte from 3 standards to determine upper and lower limits of quantification (ULOQ and LLOQ, respectively) using a 7-point standard curve. Precision and accuracy of the extraction and quantification methods were calculated as the percent relative standard deviation (%RSD) of the spiked standards and percent spiked standard recovered, respectively. The goal was to achieve 100% accuracy (i.e., recover all spiked-in standard at quantification with minimal loss during run time) and good precision (i.e., have %RSD <15% to ensure reproducibility). Test medium was removed following chemical exposure, and cell viability was evaluated in the same wells by MTT. MTT procedures were as follows: after removal of test medium, 500 uL of 0.5 mg/ml of 3-[4,5-dimethylthiazol-2-y]2,5-diphenyltetrazoliumbromide solution was added to the cells. Following a 4-hour incubation at 37 C and 5% CO2 to allow formazan-crystal formation, the MTT solution was removed and blue formazan salt crystals were solubilized using 500uL anhydrous isopropanol with shaking for 20 minutes. […]
SMILES,outcome,AC50
c1cc(-c2ccncc2)ccn1,inactive,
COC(=O)c1ccc(O)cc1,inactive,
CCOc1ccc2c(c1)C(C)=CC(C)(C)N2,inactive,
Cc1nc(-c2ccc3c(c2)CCN(CCC2CCC(NC(=O)/C=C/c4ccc(F)cc4)CC2)CC3)no1 (stereo unspecified),,0.0518 µM (active)
COc1ccc(C)cc1N,inactive,
CC=Cc1ccc(O)c(OC)c1,,37.3 µM (active)
Nc1ccc(S(=O)(=O)c2ccc(N)cc2)cc1,inactive,
Cc1cc(NC(=O)C(=O)O)cc(C)c1Oc1ccc(O)c2c1CCC2,inactive,
Oc1ccc2ccccc2c1N=Nc1ccccc1,inactive,
Oc1ccc2c(c1)OC[C@@H](N1CCC(O)(c3ccc(F)cc3)CC1)[C@H]2O,inactive,
C=CCc1ccc(O)c(OC)c1,inactive,
COc1ccc2c(c1)c(CC(=O)O)c(C)n2C(=O)c1ccc(Cl)cc1,inactive,
CC1(C)CC(N=C=O)CC(C)(CN=C=O)C1 (stereo unspecified),inactive,
COc1ccc(S(=O)(=O)N2C(=O)[C@@](c3ccccc3OC)(N3C[C@H](O)C[C@H]3C(=O)N(C)C)c3cc(Cl)ccc32)c(OC)c1,inactive,
Cc1nc(C)nc(N2C[C@@H](C)N(c3ccnc([C@@H](C)O)n3)[C@@H](C)C2)n1,inactive,
Nc1ccc2c(c1)C(=O)c1ccccc1C2=O,inactive,
NC(=O)Cn1c(=O)cc(CCN2CCN(c3nccc4sccc34)CC2)c2ccc(F)cc21,,25 µM (active)
Cc1cccc(Nc2cc(Cl)nc(SCC(=O)O)n2)c1C,,13.1 µM (active)
CN1CCN(Cc2cc(-c3ccc4[nH]c(=O)oc4c3)co2)[C@@H](c2ccc(F)cc2)C1,inactive,
Nc1ccccc1N,inactive,
Cc1c(C(=O)O)c(O)cc2c1C(=O)c1c(O)c([C@@H]3O[C@H](CO)[C@@H](O)[C@H](O)[C@H]3O)c(O)c(O)c1C2=O,inactive,
